Composite z-score and z-score data for 6 compounds are collected here from PubChem BioAssay.

The source made the active and inactive calls.

Test [1] relates to Plasmodium falciparum Sir2 (PF13_0152, Sir2A). Kind of test: Plasmodium falciparum Sir2A binding compounds – biochemical, small-molecule microarray, 635 nm fluorescence, primary screen (AID 1098).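 Also: score merges spot fluorescence intensity with its signal-to-noise ratio.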 The note with it: fluorescence 635 nm, higher = more signal.
A short description of test [2]: probe aDKK1 binding to arrayed compounds – biochemical, biotinylated probe, 635/667 nm fluorescence, primary screen (AID 1099).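 Also: score merges 667nm spot fluorescence with signal to noise across triplicate slides.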 Conditions: small-molecule microarray, higher = more signal.
Test [3] in a line: probe aCHRDL2 binding to arrayed compounds – biochemical, biotinylated probe, 635/667 nm fluorescence, primary screen (AID 1100). Conditions: small-molecule microarray, higher = more signal.
Test [4] can be described thus: change in splice reporter luminescence, either direction, cell-based, HEK293, spliceosome inhibition project, primary screen (AID 1101).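 Also: HEK293 cells carrying a splicing-competent luciferase reporter gene; test concentration not given here.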 Conditions: HEK293 splicing luciferase reporter, 24 h, higher = more signal, called active from +8 up or from −8 down.
Test [5] has as its target Fibroblast growth factor 10 (Homo sapiens) (UniProt O15520). Kind of test: compounds binding fibroblast growth factor 10 – biochemical, small-molecule microarray, 635 nm fluorescence, primary screen (AID 1102). The note with it: FGF10 binding, fluorescence 635 nm, higher = more signal.
The test system of test [6] is glycogen synthase kinase-3 (GSK3A per assay name; protocol says GSK3B). In words: compounds binding glycogen synthase kinase-3 – biochemical, small-molecule microarray, 635 nm fluorescence, GSK3A, primary screen (AID 1103). Also: the record names both GSK3A and GSK3B. The note with it: fluorescence 635 nm, higher = more signal.
The target of test [7] is Epidermal growth factor receptor (Homo sapiens) (UniProt P00533). Kind of test: compounds binding epidermal growth factor receptor – biochemical, small-molecule microarray, 635 nm fluorescence, primary screen (AID 1104).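 Also: score merges 667 nm emission intensity with spot signal to noise over triplicate slides.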 Conditions: EGFR binding, higher = more signal.
Epidermal growth factor receptor (Homo sapiens), sequence (P00533 whole entry, looked up): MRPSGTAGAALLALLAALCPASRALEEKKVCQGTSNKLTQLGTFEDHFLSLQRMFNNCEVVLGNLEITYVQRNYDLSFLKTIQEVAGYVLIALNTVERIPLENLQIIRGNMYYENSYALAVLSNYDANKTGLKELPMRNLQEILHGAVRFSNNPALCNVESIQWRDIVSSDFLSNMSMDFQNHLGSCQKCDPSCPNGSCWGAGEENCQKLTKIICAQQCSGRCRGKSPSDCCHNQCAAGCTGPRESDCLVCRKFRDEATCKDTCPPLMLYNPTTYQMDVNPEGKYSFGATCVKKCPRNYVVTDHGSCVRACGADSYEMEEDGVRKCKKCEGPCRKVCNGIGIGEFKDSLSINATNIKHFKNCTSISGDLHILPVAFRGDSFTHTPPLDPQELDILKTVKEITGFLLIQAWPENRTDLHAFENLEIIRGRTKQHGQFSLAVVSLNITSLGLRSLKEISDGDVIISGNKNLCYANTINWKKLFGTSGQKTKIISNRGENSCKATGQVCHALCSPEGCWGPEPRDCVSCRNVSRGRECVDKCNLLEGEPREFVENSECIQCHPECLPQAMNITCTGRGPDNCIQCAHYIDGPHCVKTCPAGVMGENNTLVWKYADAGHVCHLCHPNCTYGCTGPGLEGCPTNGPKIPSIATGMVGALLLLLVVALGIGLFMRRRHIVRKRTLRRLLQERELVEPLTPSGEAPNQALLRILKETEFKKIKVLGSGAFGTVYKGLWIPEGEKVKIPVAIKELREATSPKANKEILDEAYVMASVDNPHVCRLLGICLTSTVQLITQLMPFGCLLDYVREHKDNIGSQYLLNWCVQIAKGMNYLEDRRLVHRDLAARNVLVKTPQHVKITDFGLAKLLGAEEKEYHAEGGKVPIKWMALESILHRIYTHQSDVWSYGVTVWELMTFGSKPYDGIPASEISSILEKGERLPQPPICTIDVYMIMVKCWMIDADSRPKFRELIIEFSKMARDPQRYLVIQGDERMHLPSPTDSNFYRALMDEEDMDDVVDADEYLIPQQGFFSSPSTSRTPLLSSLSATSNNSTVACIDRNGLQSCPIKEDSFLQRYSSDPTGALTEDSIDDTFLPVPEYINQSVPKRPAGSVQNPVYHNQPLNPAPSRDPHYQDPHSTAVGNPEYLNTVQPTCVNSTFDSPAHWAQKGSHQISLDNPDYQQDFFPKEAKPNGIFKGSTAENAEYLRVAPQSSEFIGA
Test [8] has as its target Follistatin-related protein 3 (Homo sapiens) (UniProt O95633). Kind of test: compounds binding follistatin-related protein 3 – biochemical, small-molecule microarray, 635 nm fluorescence, primary screen (AID 1105).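 Also: score merges emission near 667 nm and signal to noise per printed spot across three slides.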 Conditions: FSTL3 binding, higher = more signal.
Test [9] deals with Dickkopf-related protein 1 (Homo sapiens) (UniProt O94907). In words: small molecules binding DKK1 protein – biochemical, small-molecule microarray, 635 nm fluorescence scan, primary screen (AID 1106).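 Also: score merges emission near 667 nm with signal to noise over three replicate slides.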 The note with it: higher = more signal.
Dickkopf-related protein 1 (Homo sapiens), sequence (O94907 whole entry, looked up): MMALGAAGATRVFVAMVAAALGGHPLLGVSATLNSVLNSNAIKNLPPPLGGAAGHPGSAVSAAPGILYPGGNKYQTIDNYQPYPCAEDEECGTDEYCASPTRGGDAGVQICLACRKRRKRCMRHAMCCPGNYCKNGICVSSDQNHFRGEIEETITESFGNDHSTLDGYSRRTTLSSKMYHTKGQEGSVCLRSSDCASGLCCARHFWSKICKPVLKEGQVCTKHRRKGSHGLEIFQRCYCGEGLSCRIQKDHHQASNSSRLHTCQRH
The test system of test [10] is Inhibin beta A chain (activin A). In words: small molecules binding activin A – biochemical, small-molecule microarray, 635 nm fluorescence scan, primary screen (AID 1107).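 Also: mouse activin A protein probed at 4.33 µg/mL on printed slides; score merges bound-protein fluorescence near 667 nm with spot signal-to-noise.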 Conditions: INHBA, higher = more signal.
Test [11] concerns Human papillomavirus type 1a protein E7 (residues 44-93). Kind of test: small molecules binding HPV E7 44-93 – biochemical, small-molecule microarray, residues 44-93, 635 nm fluorescence, primary screen (AID 1108).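 Also: E7 fragment applied at 1 µg/mL in TBST for 1 h at 4 C; score combines spot fluorescence with its signal to noise ratio.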 Conditions: fluorescence 635 nm, higher = more signal.
Test [12] in a line: hepatitis C replication reporter changes, two-sided – Huh7 cells, luciferase reporter, HCV replication inhibitor project, primary screen (AID 1109).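 Also: huh7 hepatoma cells harbouring a luciferase neomycin HCV replicon reporter; luciferase luminescence as measure of HCV replicon replication; test concentration not given here.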 The note with it: Huh7 HCV replicon luciferase reporter, 48 h; higher = more signal.
For test [13], the target named is Left-right determination factor 2 (Homo sapiens) (UniProt O00292). In words: small molecules binding LEFTY2 protein – biochemical, small-molecule microarray, 635 nm fluorescence scan, primary screen (AID 1110). Conditions: higher = more signal.
Left-right determination factor 2 (Homo sapiens), sequence (O00292 whole entry, looked up): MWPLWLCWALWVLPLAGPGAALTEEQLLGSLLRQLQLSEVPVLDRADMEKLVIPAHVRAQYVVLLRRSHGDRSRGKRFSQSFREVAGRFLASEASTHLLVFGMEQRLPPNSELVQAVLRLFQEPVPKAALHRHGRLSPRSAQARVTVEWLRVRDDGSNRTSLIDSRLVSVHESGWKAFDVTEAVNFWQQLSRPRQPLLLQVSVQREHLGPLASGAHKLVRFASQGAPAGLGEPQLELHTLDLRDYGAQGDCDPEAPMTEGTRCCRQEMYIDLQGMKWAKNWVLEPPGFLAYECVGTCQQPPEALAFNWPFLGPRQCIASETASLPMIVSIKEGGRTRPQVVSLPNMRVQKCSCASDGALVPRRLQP
Test [14] deals with Calmodulin-1 (Homo sapiens) (UniProt P0DP23). Kind of test: small molecules binding calmodulin-1 with EGTA – biochemical, small-molecule microarray, Cy5-labelled CALM1, profiling panel (AID 1111).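 Also: labelled calmodulin applied in Tris saline Tween buffer holding calcium plus EGTA and DTT.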 Conditions: Cy5-CALM1 binding fluorescence, higher = more signal.
The target is the same in test [15]. Kind of test: small molecules binding Ca-loaded calmodulin-1 – biochemical, small-molecule microarray, Cy5-labelled CALM1, plus calcium, artefact control for SMM control-protein annotation, profiling panel (AID 1112).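 Also: score merges spot fluorescence with signal to noise from triplicate slides.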 The note with it: Cy5-CALM1 binding fluorescence, higher = more signal.
Test [16] can be described thus: probe aWnt5a binding to arrayed compounds – biochemical, biotinylated probe, 635/667 nm fluorescence, primary screen (AID 1113).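 Also: score merges 667 nm fluorescence intensity with signal-to-noise per printed feature.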 Conditions: small-molecule microarray, higher = more signal.
The nature of test [17]: probe aShh binding to arrayed compounds – biochemical, biotinylated probe, 635/667 nm fluorescence, primary screen (AID 1114).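 Also: probe is biotin-labelled aShh protein from a stem cell growth factor screen; measures binding of labelled protein to compounds printed on the slide; score merges feature fluorescence at 667 nm with signal-to-noise.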 Conditions: small-molecule microarray, higher = more signal.
Test [18] is described as follows: probe aNog binding to arrayed compounds – biochemical, biotinylated probe, 635/667 nm fluorescence, primary screen (AID 1115).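 Also: probe is biotinylated aNog protein used at 0.15 µg/mL for 1 h at 4 C; z-score combines 667 nm fluorescence of each spot with its signal to noise.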 Conditions: small-molecule microarray, higher = more signal.
In test [19] the target is Torsin-1A-interacting protein 1 (Homo sapiens) (UniProt Q5JTV8). In words: compound microarray binding of lysate hLAP1 – cell lysate, small-molecule microarray, COS7 lysate, 635/667 nm fluorescence, primary screen (AID 1116). The note with it: 635 nm fluorescence, higher = more signal.
Torsin-1A-interacting protein 1 (Homo sapiens), sequence (Q5JTV8 whole entry, looked up): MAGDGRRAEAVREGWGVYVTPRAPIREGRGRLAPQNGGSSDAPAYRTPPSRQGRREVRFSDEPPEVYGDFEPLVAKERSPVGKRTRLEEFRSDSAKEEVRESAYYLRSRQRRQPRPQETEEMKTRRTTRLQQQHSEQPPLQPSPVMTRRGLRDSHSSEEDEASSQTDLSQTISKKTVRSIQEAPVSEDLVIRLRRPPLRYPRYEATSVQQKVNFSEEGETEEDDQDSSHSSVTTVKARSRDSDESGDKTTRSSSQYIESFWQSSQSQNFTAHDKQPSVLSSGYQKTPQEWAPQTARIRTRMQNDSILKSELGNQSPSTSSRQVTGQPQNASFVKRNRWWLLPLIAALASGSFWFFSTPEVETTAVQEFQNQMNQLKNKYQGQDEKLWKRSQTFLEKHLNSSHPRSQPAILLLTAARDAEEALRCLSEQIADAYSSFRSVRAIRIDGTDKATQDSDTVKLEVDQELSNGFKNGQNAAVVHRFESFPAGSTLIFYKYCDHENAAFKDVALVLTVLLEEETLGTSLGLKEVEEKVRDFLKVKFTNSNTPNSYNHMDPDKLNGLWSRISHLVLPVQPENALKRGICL
For test [20], the target named is Alpha-bungarotoxin (Bungarus multicinctus) (UniProt P60615). Kind of test: compounds binding labelled alpha-BTX control protein – biochemical, small-molecule microarray, Alexa647 label, 635/667 nm fluorescence, artefact control for SMM control protein annotation, profiling panel (AID 1117). The note with it: alpha-BTX-A647 binding fluorescence, higher = more signal.
Alpha-bungarotoxin (Bungarus multicinctus), sequence (P60615 whole entry, looked up): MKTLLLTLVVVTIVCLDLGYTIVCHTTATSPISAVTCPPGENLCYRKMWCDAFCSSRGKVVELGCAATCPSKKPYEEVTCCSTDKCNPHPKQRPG

Fibroblast growth factor 10 (Homo sapiens), sequence (O15520 whole entry, looked up): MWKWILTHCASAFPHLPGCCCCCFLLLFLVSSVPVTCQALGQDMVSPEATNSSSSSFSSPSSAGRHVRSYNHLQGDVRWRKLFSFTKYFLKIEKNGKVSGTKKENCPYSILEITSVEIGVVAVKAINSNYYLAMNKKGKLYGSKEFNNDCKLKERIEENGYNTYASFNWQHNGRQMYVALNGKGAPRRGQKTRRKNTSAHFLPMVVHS
Follistatin-related protein 3 (Homo sapiens), sequence (O95633 whole entry, looked up): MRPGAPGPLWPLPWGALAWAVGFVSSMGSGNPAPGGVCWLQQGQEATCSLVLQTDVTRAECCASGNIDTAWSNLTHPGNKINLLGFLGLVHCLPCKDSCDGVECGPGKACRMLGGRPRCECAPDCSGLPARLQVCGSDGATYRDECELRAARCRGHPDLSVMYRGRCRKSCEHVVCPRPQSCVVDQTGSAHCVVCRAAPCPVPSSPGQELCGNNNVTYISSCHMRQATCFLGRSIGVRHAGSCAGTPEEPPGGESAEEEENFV

For the compound `C=C(CCCC)C(=O)CC[C@@H](OC(C)=O)c1cccc(OCCO)c1`, the composite z-score in [1] was 1.12; in [2] it was -0.278; in test [3] it was -0.654; in [5], 0.195; in test [6], -0.249; in test [7] it was -0.161. Further, the composite z-score in test [8] was 0.158; in test [9] it was 0.329; in [10], 0.474; in test [11] it was -0.701; in test [13] it was 0.333; in [14], -0.602. Also, the composite z-score in test [15] was -1.28; in [16], -0.12; in [17], -0.0227; in test [18] it was -0.0381; in [19] it was 2.13; in [20], -0.0603. For the same compound, the z-score in test [4] was 0.726 (inactive); in [12], -4.56.

Regarding `O=C(NN=C1C[C@@H](O)[C@@H](O)[C@@H]2[C@@H]3C(=O)N(c4ccc(F)cc4F)C(=O)[C@@H]3CC[C@@H]12)OCc1ccccc1`, the composite z-score in test [1] was 0.328; in test [2], -0.269; in [3], -0.232; in [5] it was -0.0739; in test [6], -0.0799; in [7] it was 0.452. Besides, the composite z-score is 0.297 in test [8]; 0.092 in [9]; -0.103 in test [10]; 0.782 in test [11]; 0.312 in test [13]; -0.0007 in [14]. Further, the composite z-score in test [15] was -0.226; in [16] it was 0.0354; in test [17] it was -0.0553; in [18] it was -0.562; in [19], 0.547; in test [20] it was 0.736. In addition, the z-score is 0.464 (inactive) in test [4] and -0.769 in test [12].

With `C=C(/C(=C/C[C@@H](OC(=O)c1ccncc1)c1ccc(OCCO)cc1)c1cnc2ccccc2c1)C(C)C`, the composite z-score is 1.2 in test [1]; -0.144 in [2]; -0.216 in [3]; 1.54 in [5]; 1.28 in test [6]; 0.419 in [7]. Besides, the composite z-score in test [8] is 1.24; in test [9], 0.824; in [10], 1.56; in test [11] it was 0.901; in test [13] it was 0.466; in test [14] it was 0.193. Besides, the composite z-score in test [15] was -0.583; in test [16], -0.272; in [17] it was -0.0234; in test [18], -0.302; in [19], 2.75; in test [20] it was 1.26. The z-score was -2.87 (inactive) in [4] and -3.18 in test [12].

`CC(C)(C)N1C(=O)[C@H]2[C@H]3[C@H](O)[C@H](O)CC(=NOCc4ccccc4)[C@@H]3CC[C@H]2C1=O`: the composite z-score in test [1] is 0.616; in test [2] it was -0.192; in test [3], 0.24; in [5], 0.97; in test [6], 0.535; in test [7], 0.455. In addition, the composite z-score in test [8] was 0.988; in test [9], 1.59; in test [10] it was 0.528; in test [11], 0.093; in test [13] it was 1.08; in [14] it was -0.266. The composite z-score in test [15] is -0.717; in [16] it was -0.0194; in test [17], -0.0146; in test [18] it was -0.352; in test [19] it was 0.593; in test [20], 1.19. In addition, the z-score in [4] was -1.07 (inactive); in test [12], 0.656.

As for `CC(C)N1CC=CC23O[C@@H]4C=CCCOC(=O)C4[C@H]2C(=O)N(CCCCCCO)[C@@H]3C1=O` (stereo not given in full), the composite z-score in test [1] is 0.627; in [2], -0.201; in [3], 0.587; in test [5] it was -1.03; in [6], -1.13; in test [7] it was -1.13. The composite z-score is -1.22 in test [8]; -1.59 in test [9]; 0.12 in [10]; -0.558 in test [11]; -1.39 in test [13]; -0.0847 in [14]. In addition, the composite z-score in [15] is 0.749; in test [16], -0.252; in test [17], -0.221; in test [18], 0.0432; in test [19] it was -0.423; in test [20] it was -0.866. In addition, the z-score was 1.59 (inactive) in test [4] and -0.845 in [12].

For the compound `O=C1c2ccccc2[C@@]2(Cc3ccccc3N(C3CC3)C2=O)[C@H](c2ccc(CO)cc2)N1Cc1ccccc1C(F)(F)F`, the composite z-score in test [1] is -0.0922; in test [2], 0.261; in test [3], 0.281; in test [5], -0.837; in test [6], -0.433; in test [7], -0.942. For the same compound, the composite z-score in test [8] was -0.672; in [9] it was -1.2; in [10], 0.394; in [11], 0.223; in test [13], -1.18; in [14] it was -0.48. The composite z-score in [15] is -0.382; in test [16], -0.154; in test [17] it was 0.0545; in test [18] it was -0.23; in [19], 0.188; in test [20], -1.37. Also, the z-score in [4] was -0.628 (inactive); in test [12], -2.39.
